The text below walks through data of PubChem BioAssay (NCI).

The panel holds about 83,000 compounds, 20% with a hit somewhere; the sample as a whole holds those more often.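 Testing used 96-well plates and a 48-hour single-concentration exposure. Example: -40 means 40% of the starting cells died.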 Unmarked numbers belong to inactive results. The source made the active and inactive calls.

The test system of the assay is NCI-H460 lung. The experiment in a line: NCI-60 one-dose screen, 48 h (100 = growth as untreated, 0 = no growth, -100 = all killed). Particulars: 10 µM unless noted. On the procedure:
Growth inhibition of the NCI-H460 human Non-Small Cell Lung tumor cell line is measured as a screen for anti-cancer activity. Cells are grown in 96 well plates and exposed to the test compound for 48 hours. Compounds are tested at a single concentration, which is 10^-5 M for most compounds. The reported endpoint is percent growth (GI% or GIPRCNT), where numbers from 0 - 100% represent growth inhibition, and numbers from -100% - 0 represent cell death. For example, a value of 40 represents 60% growth inhibition. A value of 0 means no net growth occurred over the course of the experiment. A value of -40 indicates 40% of cells at the beginning of the experiment died by the end of the experiment. A value of -100 means all cells are dead at the end of the experiment.
NCI-60 Human Tumor Cell Lines Screen was performed using the standard one-dose NCI protocol, which is described in more detail at https://dtp.cancer.gov/discovery_development/nci-60/default.htm.
Compounds with GIPRCNT values below 10 were considered active. Activity score was based on GIPRCNT using the following formula: […]
Score is 0 for GIPRCNT values of 100 or above, 50 for GIPRCNT values of 0, and 100 for GIPRCNT values of -100.
Turning to `CC(=O)c1c(C)[nH]c(-c2nc3ccc(N4CCN(C)CC4)cc3[nH]2)c1-c1ccc2c(c1)OCCO2`, the growth was 62.7%.

As for `Cn1cc(-c2nc(-c3c[nH]c4ncccc34)cs2)c2ccccc21`, the growth was 35.8%.

With `CCN1CCN(C(=O)[C@]23CCC(C)(C)C[C@@H]2C2=CC[C@@H]4[C@@]5(C)C/C(=C/c6ccncc6)C(=O)C(C)(C)[C@@H]5CC[C@@]4(C)[C@]2(C)CC3)CC1`, the growth was -64.7% (active).

As to `C=CC(=O)N[C@H](Cc1ccc(-c2cc(Cl)cc(Cl)c2)cc1)[C@H](O)[C@@H](O)C(=O)O`, the growth is 94.9%.

Consider `Cn1cc(-c2csc(-c3cn(CCN)c4ccc(Br)cc34)n2)c2cccnc21`, for which the growth is 16.4%.

In the case of `COc1ccc(/C=C(\C#N)c2cc3ccccc3n2S(C)(=O)=O)cc1`, the growth was 105%.

In the case of `O=C1OC(c2ccc(Cl)c(Cl)c2)=C/C1=C/c1cccc([N+](=O)[O-])c1`, the growth was 102%.

On to `Cc1cc2nc3c4cc(O)ccc4n(CCN(C)C)c3nc2cc1C`, for which the growth is 3.73% (active).

As to `CC(CNc1nc(Nc2ccc(Cl)c(Cl)c2)nc(C(Cl)(Cl)Cl)n1)N(C)C` (stereo not given), the growth was -63% (active).

As to `O=C1CCN2C(=O)Nc3ccccc3C2C1` (stereo not given), the growth is 100%.

For the molecule `CN1CCN(c2nc(-c3cccc4ccccc34)nc3sc4c(c23)CCCCCC4)CC1`, the growth is 91.4%.

Take `COc1ccc(-c2cc(-c3c(C)oc4cc5occc5c(OC)c4c3=O)nc(N)c2C#N)cc1OC`: the growth is 32.4%.

As to `CCOC(=O)c1ccc2c(c1)[n+](=O)c(C(=O)C1CCCS1)c(C(F)(F)F)n2[O-]` (stereo not given), the growth is -73.7% (active).

In the case of `COc1ccc(-c2nc3c(c(C)nn3-c3ccc(F)cc3)c(=O)[nH]2)cc1`, the growth was 28.2%.

`CN1CCN(c2nc(-c3csc(-c4cccs4)n3)cc3ccccc23)CC1`: the growth was -25.6% (active).

In the case of `Cn1cc(-c2nc(-c3c[nH]c4ncccc34)cs2)c2cc(Cl)ccc21`, the growth was 47%.

Take `Cc1cccc(C)c1NC(=O)CSC(=S)N1CCN(CCOCCO)CC1`: the growth is 114%.

Turning to `COc1cccc(-c2nn(-c3ccccc3)cc2-c2ccnc(NCCNS(=O)(=O)c3ccc(Cl)cc3)c2)c1`, the growth was 32.9%.

Take `COC(=O)[C@]12CC[C@@H](C)[C@H](C)[C@@H]1C1=CC[C@@H]3[C@@]4(C)C[C@@H](O)OC[C@](C)(C=O)C4C(=O)C[C@@]3(C)[C@]1(C)CC2` (stereo not given in full): the growth is -13% (active).

As to `NCCn1cc(-c2nc(-c3c[nH]c4ncccc34)cs2)c2ccccc21`, the growth is 89.8%.

On to `Cc1cc(N2CCN(C)CC2)nc(N(CCNc2ccnc3cc(Cl)ccc23)Cc2ccco2)n1`, for which the growth was 24.3%.

`CC1(C)CC[C@]2(C(=O)NCCNCCN)CC[C@]3(C)C(=CC[C@@H]4[C@@]5(C)CCC(=O)C(C)(C)[C@@H]5CC[C@]43C)[C@@H]2C1`: the growth is -55.8% (active).

On to `COc1cc(/C=C/c2cc(/C=C/c3ccc(O)c(OC)c3)n(-c3ccccc3)c(=O)n2)ccc1O`, for which the growth is 91%.

Turning to `Clc1ccc2c(NCCNc3nc(-c4ccccc4)cc(-c4ccccc4)n3)ccnc2c1`, the growth was -73% (active).

Turning to `C#Cc1cccc(NC(=O)C2CCCN(C(=O)CCl)C2)c1` (stereo not given), the growth is 97.5% [8.25 µM].

Regarding `COc1ccc2c(c1)C/C(=C\c1cc(-c3ccc4c(c3)OCO4)n[nH]1)C2=O`, the growth was 92.6%.

For `Cc1ccnc2c(OCc3ccccc3)cccc12`, the growth was 86.1%.

For `C=C1C(=O)O[C@H]2[C@H]1CC/C(COC(=O)N[C@H](Cc1c[nH]c3ccccc13)C(=O)OC)=C\CC[C@@]1(C)O[C@@H]21`, the growth was 64%.

Regarding `CC(C)=CCC[C@](C)(O)[C@H]1CC[C@]2(C)[C@@H]1CC[C@@H]1[C@@]3(C)C/C(=C/c4ccc(Br)cc4)C(=O)C(C)(C)[C@@H]3CC[C@]12C`, the growth is 96.3%.

With `Cc1ccc(NC2CC(=O)N(c3c(C)cc(C)cc3C)C2=O)c(C)c1` (stereo not given), the growth was 108%.

`C[C@@H](Oc1ccc(C(=O)NS(=O)(=O)C(C)(C)C)cc1C(F)(F)F)c1ccc(Oc2ccccc2)cn1`: the growth is 45.7%.

Regarding `O=C(O)/C(=C/c1ccc(O)cc1)c1ccccc1`, the growth is 108%.

For the molecule `O=C1/C(=C\C(Cl)=C/c2ccc([N+](=O)[O-])cc2)SC(=S)N1CCc1ccc(O)cc1`, the growth was 0.441% (active).

On to `Clc1ccc2[nH]cc(-c3nc(-c4c[nH]c5ncccc45)cs3)c2c1`, for which the growth was 19%.

`C=C(C)[C@@H]1CC[C@]2(C)[C@H](CC=C3[C@@H]4CC(C)(C)CC[C@]4(C(=O)OC)CC[C@]32C)[C@@]1(C)CC/C(N)=N/O`: the growth is 74.9%.

On to `O=C1/C(=C\c2ccco2)SC(=S)N1CCc1ccc(O)cc1`, for which the growth is 106%.

For the molecule `N#Cc1cnc2cc(OC[C@@H](O)CO)c(NC(=O)C3CCCC3)cc2c1Nc1ccc(OCc2cccc(F)c2)c(Cl)c1`, the growth was 0.536% (active).

Take `COc1ccc(-c2n/c(=C\c3c(O)[nH]c4ccc(OC)cc34)cc3c2=Nc2ccccc2-3)cc1`: the growth is -32.2% (active).

For the molecule `CC(C)(C)c1ccc(OP(=S)(N/N=C/c2ccccc2O)Oc2ccc(C(C)(C)C)cc2)cc1`, the growth was 87%.

For `CC(=O)O[C@H]1CC[C@]2(C)[C@H]3C(=O)C=C4[C@@H]5C[C@](C)(C(=O)N6CCCNCC6)CC[C@]5(C)CC[C@@]4(C)[C@]3(C)CC[C@H]2C1(C)C`, the growth is -83.8% (active).
